The values that follow come from PubChem BioAssay AID624330 (Southern Research Specialized Biocontainment Screening …, 2012).

A word on the inhibition: it is the drop in the measured response relative to a control, in per cent.

SMILES strings stand for the structures. Hit rate of the full screen: of about 340,000 compounds, about 2,100 (0.62%) were called active.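 Rule for the calls: active = first-screen hits whose inhibition reached a set limit at any dose in the follow-up dose series; inconclusive = inhibition above the set first-screen limit but never retested; inactive = the rest.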 Not all results are given here. Potency and affinity values are given separately.

In the assay the target is Rac GTPase-activating protein 1 (Homo sapiens) (UniProt Q9H0H5). Put plainly: blockers of MgcRacGAP-driven Rac1 GTP hydrolysis – biochemical, ADP Hunter fluorescence, primary and confirmatory, confirmation (AID 624330).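 Note: fluorescence reports GDP produced by GAP-driven GTP hydrolysis.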 The following applies: MgcRacGAP-stimulated Rac1 GTP hydrolysis, at 30 µM, active compounds read high, GST-tagged Rac1 F28L mutant substrate.
Chain of Rac GTPase-activating protein 1 (Homo sapiens) (Q9H0H5 whole entry, looked up): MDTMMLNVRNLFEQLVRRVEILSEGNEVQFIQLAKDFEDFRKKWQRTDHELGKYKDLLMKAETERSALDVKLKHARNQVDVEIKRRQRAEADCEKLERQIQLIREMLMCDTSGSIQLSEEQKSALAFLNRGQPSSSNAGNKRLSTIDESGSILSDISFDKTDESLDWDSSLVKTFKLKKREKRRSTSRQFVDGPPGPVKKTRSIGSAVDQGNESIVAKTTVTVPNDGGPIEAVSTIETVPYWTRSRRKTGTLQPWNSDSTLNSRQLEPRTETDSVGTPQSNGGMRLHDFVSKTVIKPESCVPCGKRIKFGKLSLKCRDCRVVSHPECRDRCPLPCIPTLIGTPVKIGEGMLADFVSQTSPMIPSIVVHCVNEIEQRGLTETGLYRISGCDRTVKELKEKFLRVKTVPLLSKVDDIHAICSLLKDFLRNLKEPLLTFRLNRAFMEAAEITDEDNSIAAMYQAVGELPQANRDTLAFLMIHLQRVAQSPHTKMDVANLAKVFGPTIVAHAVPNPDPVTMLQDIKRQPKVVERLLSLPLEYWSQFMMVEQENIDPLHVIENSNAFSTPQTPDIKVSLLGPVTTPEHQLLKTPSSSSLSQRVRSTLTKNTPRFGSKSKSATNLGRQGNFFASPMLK
With `CC(Oc1cc2oc(=O)c3c(c2cc1Cl)CCCC3)C(=O)NCCN1CCOCC1` (configuration not stated), the inhibition was 11.2% (inactive).

Regarding `CCC(C)c1ccc(NC(=S)NCCn2cc(Cl)cn2)cc1` (configuration not stated), the inhibition was 10.6% (inactive).

For `CC(NCc1ccc(S(N)(=O)=O)cc1)C(=O)N1CCc2ccccc21` (configuration not stated), the inhibition is 16.2% (inactive).

Regarding `CC1Cc2ccccc2N1C(=S)Nc1ccc(S(N)(=O)=O)cc1` (configuration not stated), the inhibition is 10.7% (inactive).

With `CCOC(=O)N1CCN(c2c(N3CCN(c4ccc(F)cc4)CC3)c(=O)c2=O)CC1`, the inhibition was 6.14% (inactive).

As to `O=C(CCCn1c(=S)[nH]c2cc3c(cc2c1=O)OCO3)NCCc1ccccc1Cl`, the inhibition is 9.48% (inactive).

Take `Nc1ccc(C(=O)Nc2ccc(Nc3ccncc3)cc2)cc1`: the inhibition is 5.48% (inactive).

Regarding `Clc1ccc(Nc2nc(-c3ccncc3)cs2)cc1`, the inhibition was 9.41% (inactive).

For the compound `Cc1ccc(Nc2nc(-c3ccncc3)cs2)cc1`, the inhibition is 8.27% (inactive).

`Nc1ccc(Nc2ccncc2[N+](=O)[O-])cc1`: the inhibition is 8.85% (inactive).

Regarding `CSc1cc(/C=N/O)c(SC)s1`, the inhibition is 3.21% (inactive).

For the compound `CCCn1c2ccccc2c2cnn(CC(=O)N3CCN(C4CCCCC4)CC3)c(=O)c21`, the inhibition was 10.4% (inactive).

Consider `O=C(O)c1cc([N+](=O)[O-])cc([N+](=O)[O-])c1N1CCN(c2cccc(C(F)(F)F)c2)CC1`, for which the inhibition was -6.28% (inactive).

With `COc1ccc(N(C(=O)COc2ccc(C)cc2)S(=O)(=O)c2ccc(C)cc2)cc1`, the inhibition was 3.97% (inactive).

With `CC(C)(C)c1ccc(/C=C2\Oc3cc(O)ccc3C2=O)cc1`, the inhibition is 5.28% (inactive).

Regarding `O=C1/C(=C/c2cccc(F)c2)Oc2cc(O)ccc21`, the inhibition is 6.11% (inactive).

On to `COc1ccc(/C=C2\Oc3cc(OCC(N)=O)ccc3C2=O)cc1OC`, for which the inhibition is 10.9% (inactive).

`O=C1/C(=C/c2ccc(Br)cc2)Oc2cc(O)ccc21`: the inhibition is 7.31% (inactive).

For `O=C(COC(=O)CNC(=O)c1ccc(Br)cc1)NCCC1=CCCCC1`, the inhibition is 11.9% (inactive).

As for `Cc1cccc2cc(CN(CC(C)C)S(=O)(=O)c3ccccc3)c(=O)[nH]c12`, the inhibition is 8.17% (inactive).

As for `O=c1c2ccccc2c(C=Nc2ccc(Cl)cn2)c(O)n1-c1cc(Cl)ccc1N1CCOCC1`, the inhibition was 12.5% (inactive).

As to `Brc1cc2[nH]cnc2c2ccccc12`, the inhibition was 8.14% (inactive).

Regarding `Oc1ccc2c(c1)c1ccccc1c1ncccc21`, the inhibition was 17.4% (inactive).

With `CCN(CC(=O)Nc1c(F)cccc1F)C(=O)c1cccc(S(=O)(=O)N(C)c2ccccc2)c1`, the inhibition was 2.67% (inactive).

On to `COC(=O)C=CSC(=S)C1CCCC1=N` (configuration not stated), for which the inhibition was 6.77% (inactive).

For `COc1ccccc1-c1cn(-c2ccccc2)c(=S)[nH]1`, the inhibition is 10.3% (inactive).

For `N#CCCn1c(SCC(=O)c2c[nH]c3ccccc23)nc2ccccc21`, the inhibition was 15.1% (inactive).
